# Experimental data: PubChem BioAssay (NCATS)
# Values joined by “and” are separate entries in the source; they are usually repeats but may differ in a detail not shown here. Equal values may be shown once. Results filed as inconclusive are left out. A call without a number means that no potency is given here. Active and inactive are the calls of the source. The call rests on the fitted dose curve; in most records, active means well fitted curve in the direction sought with a large enough effect; inconclusive means small, poorly fitted or top-dose-only effect, or another doubt; inactive means no such curve, though single readings can be large; an effect the other way counts as inactive or inconclusive.
# What was measured:
# [1] = qHTS of pediatric cancer cell lines to identify multiple opportunities for drug repurposing: Primary screen for NB-EBc1 cells (AID 1347095); details: NB-EBc1 neuroblastoma viability, CellTiter-Glo luminescence, 48 h; series mostly up to 46 µM; further: potency means the concentration at half of the fitted maximal effect
# In short: (§1)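 Cells plated at 500-1,000/well in growth medium, compounds added after 5 h. MIPE tested at 11 points (from 0.78 nM), NPC at 8 points (from 0.59 nM). CellTiter-Glo luminescence after 48 h; concentration-response curves from primary screen.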
# [2] = qHTS of pediatric cancer cell lines to identify multiple opportunities for drug repurposing: Primary screen for U-2 OS cells (AID 1347096); details: U-2 OS viability, CellTiter-Glo luminescence, 48 h; series mostly up to 46 µM; further: nearly all actives have a fitted effect of over 50% in size
# In short: (§2)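 Cells (500-1,000/well) in growth media were settled 5 h at 37 degrees C, then given compounds for 48 h. Viability was read as CellTiter-Glo luminescence. Primary runs used MIPE at 11 points (0.78 nM-46 µM) and NPC at 8 points (0.59 nM-46 µM); follow-ups used 11 points.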
# [3] = qHTS of pediatric cancer cell lines to identify multiple opportunities for drug repurposing: Primary screen for Saos-2 cells (AID 1347097); details: Saos-2 viability, CellTiter-Glo ATP luminescence, 48 h; series mostly up to 46 µM; further: nearly all actives have a fitted effect of over 40% in size; further: potency means the concentration at half of the fitted maximal effect
# In short: as §1
# [4] = qHTS of pediatric cancer cell lines to identify multiple opportunities for drug repurposing: Primary screen for NB1643 cells (AID 1347099); details: NB1643 neuroblastoma viability, CellTiter-Glo luminescence, 48 h; series mostly up to 46 µM; further: nearly all actives have a fitted effect of over 50% in size
# In short: as §1
# [5] = qHTS of pediatric cancer cell lines to identify multiple opportunities for drug repurposing: Primary screen for LAN-5 cells (AID 1347100); details: LAN-5 neuroblastoma viability, CellTiter-Glo luminescence, 48 h; series mostly up to 46 µM
# In short: as §2
# [6] = qHTS of pediatric cancer cell lines to identify multiple opportunities for drug repurposing: Primary screen for BT-12 cells (AID 1347101); details: BT-12 viability, CellTiter-Glo luminescence, 48 h; series mostly up to 57.3 µM; further: nearly all actives have a fitted effect of over 25% in size; further: potency means the concentration at half of the fitted maximal effect
# In short: (§3)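 Cells (500-1,000/well) rested 5 h, then received compounds for 48 h; metabolically active cells were measured by CellTiter-Glo luminescence. Final concentrations spanned up to 46 µM (MIPE, 11-point) or 0.59 nM-46 µM (NPC, 8-point) in primary screens, 11-point in follow-ups.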
# [7] = qHTS of pediatric cancer cell lines to identify multiple opportunities for drug repurposing: Primary screen for Rh18 cells (AID 1347102); details: Rh18 rhabdomyosarcoma viability, CellTiter-Glo luminescence, 48 h; series mostly up to 46 µM; further: nearly all actives have a fitted effect of over 65% in size; further: potency means the concentration at half of the fitted maximal effect
# In short: as §2
# [8] = qHTS of pediatric cancer cell lines to identify multiple opportunities for drug repurposing: Primary screen for OHS-50 cells (AID 1347103); details: OHS-50 osteosarcoma viability, CellTiter-Glo luminescence, 48 h; series mostly up to 57.3 µM; further: nearly all actives have a fitted effect of over 40% in size; further: potency means the concentration at half of the fitted maximal effect
# In short: as §3
# [9] = qHTS of pediatric cancer cell lines to identify multiple opportunities for drug repurposing: Primary screen for RD cells (AID 1347104); details: RD rhabdomyosarcoma viability, CellTiter-Glo luminescence, 48 h; series mostly up to 46 µM; further: nearly all actives have a fitted effect of over 55% in size; further: potency means the concentration at half of the fitted maximal effect
# In short: as §1
# [10] = qHTS of pediatric cancer cell lines to identify multiple opportunities for drug repurposing: Primary screen for MG 63 (6-TG R) cells (AID 1347105); details: MG 63 (6-TG R) viability, CellTiter-Glo, 48 h; series mostly up to 46 µM; further: nearly all actives have a fitted effect of over 50% in size
# In short: as §1
# [11] = qHTS of pediatric cancer cell lines to identify multiple opportunities for drug repurposing: Primary screen for control Hh wild type fibroblast cells (AID 1347106); details: Hh wild-type fibroblast viability, CellTiter-Glo luminescence, 48 h; series mostly up to 46 µM;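 further: a drop in luminescence marks cytotoxicity and a rise apparent proliferation; nearly all actives have a fitted effect of over 55% in size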
# In short: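 Viability after 48 h compound treatment at 37C, 500-1,000 cells/well, read as ATP luminescence with CellTiter-Glo. Primary screens used 11-point (MIPE, 0.78 nM-46 µM) or 8-point (NPC, 0.59 nM-46 µM) final concentrations; follow-up screens used 11-point dilutions.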
# [12] = qHTS of pediatric cancer cell lines to identify multiple opportunities for drug repurposing: Primary screen for Rh30 cells (AID 1347107); details: Rh30 rhabdomyosarcoma viability, CellTiter-Glo luminescence, 48 h; series mostly up to 46 µM; further: nearly all actives have a fitted effect of over 75% in size
# In short: as §2
# [13] = qHTS of pediatric cancer cell lines to identify multiple opportunities for drug repurposing: Primary screen for Rh41 cells (AID 1347108); details: Rh41 rhabdomyosarcoma viability, CellTiter-Glo luminescence, 48 h; series mostly up to 46 µM; further: nearly all actives have a fitted effect of over 70% in size; further: potency means the concentration at half of the fitted maximal effect
# In short: as §1
# [14] = qHTS of pediatric cancer cell lines to identify multiple opportunities for drug repurposing: Primary screen for SK-N-SH cells (AID 1347098); details: SK-N-SH viability, CellTiter-Glo luminescence, 48 h; series mostly up to 57 µM; further: nearly all actives have a fitted effect of over 65% in size; further: potency means the concentration at half of the fitted maximal effect
# In short: as §3
# [15] = qHTS of pediatric cancer cell lines to identify multiple opportunities for drug repurposing: Confirmatory screen for NB1643 cells (AID 1347109); details: NB1643 neuroblastoma cell viability; series mostly up to 45.9 µM; further: nearly all actives have a fitted effect of over 45% in size; further: potency means the concentration at half of the fitted maximal effect
# In short: as §2
# [16] = qHTS of pediatric cancer cell lines to identify multiple opportunities for drug repurposing: Confirmatory screen for A673 cells (AID 1347110); details: A673 Ewing sarcoma cell viability; series mostly up to 45.9 µM;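 further: potency means the concentration at half of the fitted maximal effect; cells exposed to compound for 48 h before the viability read; nearly all actives have a fitted effect of over 65% in size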
# In short: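 A673 cells at 500-1,000 cells/well were dosed 5 h after plating, in dilution series up to 46 uM final; primary runs used 8 or 11 points and confirmatory runs used 11 points. Viability was read by CellTiter-Glo luminescence after 48 h, against DMSO and 2.3 uM bortezomib controls.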
# [17] = qHTS of pediatric cancer cell lines to identify multiple opportunities for drug repurposing: Confirmatory screen for SK-N-MC cells (AID 1347111); details: SK-N-MC cell viability; series mostly up to 45.9 µM;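 further: potency means the concentration at half of the fitted maximal effect; cells exposed to compound for 48 h before the readout; nearly all actives have a fitted effect of over 70% in size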
# In short: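 Metabolically active cells were quantified by ATP-dependent luminescence (CellTiter-Glo, 15 min at room temperature) following 48 h treatment. Cells had been plated at 500-1,000 per well and settled for 5 h beforehand.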
SMILES,Potency [1],Potency [2],Potency [3],Potency [4],Potency [5],Potency [6],Potency [7],Potency [8],Potency [9],Potency [10],Potency [11],outcome [12],Potency [13],Potency [14],Potency [15],Potency [16],Potency [17]
CN1C2CCC1CC(OC(=O)C(CO)c1ccccc1)C2 (stereo not given),inactive,inactive,inactive,inactive,inactive,inactive,inactive,inactive,inactive,inactive,inactive,inactive,inactive,–,–,–,–
O=c1c(-c2ccc(O)cc2)coc2cc(O)cc(O)c12,23.7 µM (active),inactive,inactive,inactive,–,inactive,inactive,–,inactive,–,inactive,inactive,inactive,–,–,–,–
CC(C)C(=O)Nc1ccc([N+](=O)[O-])c(C(F)(F)F)c1,inactive,inactive,590 nM (active),–,inactive,11 µM (active),inactive,24.6 µM (active) and 432 nM (active),–,–,–,inactive,11.8 µM (active),12.1 µM (active),inactive,10.4 µM (active),–
CN1CCC(=C2c3ccccc3C=Cc3ccccc32)CC1,inactive,inactive,–,–,–,–,–,13.8 µM (active) and 19.3 µM (active),–,–,inactive,inactive,inactive,24.1 µM (active),–,–,–
CN(C)CCCN1c2ccccc2CCc2ccc(Cl)cc21,inactive,–,16800 nM (active),–,–,19.3 µM (active) and 15.5 µM (active),–,13.7 µM (active) and 17.4 µM (active),1.48 µM (active),–,–,inactive,inactive,1.52 µM (active) and 24.4 µM (active),–,–,–
CC(COc1ccccc1)N(CCCl)Cc1ccccc1 (stereo not given),–,inactive,–,inactive,inactive,9.68 µM (active),inactive,24.3 µM (active),inactive,inactive,inactive,inactive,inactive,inactive,16.5 µM (active),–,10.4 µM (active)
CN1C(C(=O)Nc2ccccn2)=C(O)c2ccccc2S1(=O)=O,–,inactive,inactive,–,–,inactive,inactive,inactive,inactive,inactive,inactive,inactive,inactive,inactive,–,–,–
CC(CCc1ccc(O)cc1)NCCc1ccc(O)c(O)c1 (stereo not given),–,inactive,18.7 µM (active) and 21.1 µM (active),–,–,–,20.9 µM (active),inactive,–,inactive,inactive,inactive,inactive,–,inactive,–,9.27 µM (active)
